Where a name gives a salt, the structure may show the parent alone.
Test system: HL-1
Experiment: relative cell viability (CellTiter-Glo) vs DMSO control (% of DMSO control); higher = more viable cells
Method in brief: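 HL-1 mouse atrial cardiomyocytes were seeded into 384-well plates at 1000 cells per well along with compounds at 40, 200, 1000 or 5000 nM in 0.01% DMSO. After one day, the cells were moved to a hypoxic workstation (1% O2) for 48 h and then reoxygenated for 24 h in a normal incubator, while others remained in normoxia for the same period. Cell viability was measured by CellTiter-Glo luminescence and normalised to vehicle-treated control cells.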

[1] = oxygen condition: hypoxia 48 h (1% O2) + reoxygenation 24 h, 40 nM
[2] = oxygen condition: hypoxia 48 h (1% O2) + reoxygenation 24 h, 200 nM
[3] = oxygen condition: hypoxia 48 h (1% O2) + reoxygenation 24 h, 1000 nM
[4] = oxygen condition: hypoxia 48 h (1% O2) + reoxygenation 24 h, 5000 nM
[5] = oxygen condition: normoxia 72 h, 40 nM
[6] = oxygen condition: normoxia 72 h, 200 nM
[7] = oxygen condition: normoxia 72 h, 1000 nM
[8] = oxygen condition: normoxia 72 h, 5000 nM

Compound	relative cell viability [1]	relative cell viability [2]	relative cell viability [3]	relative cell viability [4]	relative cell viability [5]	relative cell viability [6]	relative cell viability [7]	relative cell viability [8]
COc1cc(C(C)=O)ccc1OCCCN1CCC(c2noc3cc(F)ccc23)CC1 [Iloperidone]	108	104	107	107	99.6	109	119	109
Cn1c([N+](=O)[O-])cnc1COC(N)=O [Ronidazole]	107	112	106	118	112	113	121	110
CN[C@H](CC(C)C)C(=O)N[C@H]1C(=O)N[C@@H](CC(N)=O)C(=O)N[C@H]2C(=O)N[C@H]3C(=O)N[C@H](C(=O)N[C@H](C(=O)O)c4cc(O)cc(O)c4-c4cc3ccc4O)[C@H](O)c3ccc(c(Cl)c3)Oc3cc2cc(c3O[C@@H]2O[C@H](CO)[C@@H](O)[C@H](O)[C@H]2O[C@H]2C[C@](C)(N)[C@H](O)[C@H](C)O2)Oc2ccc(cc2Cl)[C@H]1O [Vancomycin HCl]	105	92.7	105	114	106	99.4	106	113
CCCCOc1ccc(OCCCN2CCOCC2)cc1 [Pramoxine HCl]	106	110	110	118	110	107	97.5	119
Cc1nc(Nc2ncc(C(=O)Nc3c(C)cccc3Cl)s2)cc(N2CCN(CCO)CC2)n1 [Dasatinib]	71.8	87.1	80.2	90.2	85.9	88.5	82.1	89.2
CC(C)(C)c1ccc(C(O)CCCN2CCC(C(O)(c3ccccc3)c3ccccc3)CC2)cc1 (stereo not drawn) [Terfenadine]	89	102	94.4	79.4	97.4	91.5	76.7	79.7
CCCSc1nc(N[C@@H]2C[C@H]2c2ccc(F)c(F)c2)c2nnn([C@@H]3C[C@H](OCCO)[C@@H](O)[C@H]3O)c2n1 [Ticagrelor]	109	115	108	123	108	108	113	111
NC(CO)C(=O)NNCc1ccc(O)c(O)c1O (stereo not drawn) [Benserazide]	107	101	111	110	97.3	104	102	107
CC(S)C(=O)NCC(=O)O (stereo not drawn) [Tiopronin]	95.4	102	104	105	99.2	98.9	101	103
NS(=O)(=O)c1cc2c(cc1Cl)NC(C(Cl)Cl)NS2(=O)=O (stereo not drawn) [Trichlormethiazide]	109	109	118	119	107	115	112	114
CNCC[C@@H](Oc1ccccc1C)c1ccccc1 [Atomoxetine HCl]	102	104	108	108	100	102	103	119
O=c1c(-c2ccc(O)cc2)coc2cc(O)cc(O)c12 [Genistein]	104	106	113	110	111	104	106	111
Clc1ccc(C(c2ccccc2Cl)C(Cl)Cl)cc1 (stereo not drawn) [Mitotane]	108	105	107	102	104	110	106	121
CC(C)(CO)[C@@H](O)C(=O)NCCC(=O)O [Pantothenic acid]	100	103	104	108	100	101	99.5	106
CCOc1nc2cccc(C(=O)O)c2n1Cc1ccc(-c2ccccc2-c2nnn[nH]2)cc1 [Candesartan]	110	105	110	109	107	109	108	110
CN(C)CC/C=C1/c2ccccc2COc2ccc(CC(=O)O)cc21 [Olopatadine hydrochloride]	93	92.6	92.2	99.1	89.6	91.6	97.1	102
CCN(CCCc1ccccc1)CCCc1ccccc1 [Alverine Citrate]	107	110	102	110	102	105	106	113
COc1cc([C@@H]2c3cc4c(cc3[C@@H](O[C@@H]3O[C@@H]5CO[C@@H](c6cccs6)O[C@H]5[C@H](O)[C@H]3O)[C@H]3COC(=O)[C@H]23)OCO4)cc(OC)c1O [Teniposide]	96.6	102	98.2	115	105	104	102	118
CCOc1nc2cccc(C(=O)OC(C)OC(=O)OC3CCCCC3)c2n1Cc1ccc(-c2ccccc2-c2nn[nH]n2)cc1 (stereo not drawn) [Candesartan cilexetil]	106	104	97.6	4.71	98	102	101	4.11
C[C@H](CCC(=O)O)[C@H]1CC[C@H]2[C@@H]3[C@@H](O)C[C@@H]4C[C@H](O)CC[C@]4(C)[C@H]3CC[C@]12C [Ursodiol]	103	106	118	106	99.7	105	119	108
CCC(C)(C)C(=O)O[C@H]1C[C@@H](C)C=C2C=C[C@H](C)[C@H](CC[C@@H]3C[C@@H](O)CC(=O)O3)[C@H]21 [Simvastatin]	109	108	99.2	3.87	111	103	50.4	2.69

Compound	relative cell viability [1]	relative cell viability [2]	relative cell viability [3]	relative cell viability [4]	relative cell viability [5]	relative cell viability [6]	relative cell viability [7]	relative cell viability [8]
CC/C(=C(\c1ccccc1)c1ccc(OCCN(C)C)cc1)c1ccccc1 [Tamoxifen Citrate]	103	99.9	98.6	108	95.9	107	105	103
N=C(N)Nc1ccc(C(=O)Oc2ccc3cc(C(=N)N)ccc3c2)cc1 [Nafamostat mesylate]	103	104	108	105	105	110	111	107
C[C@]12CC[C@@H]3c4ccc(O)cc4CC[C@H]3[C@@H]1CCC2=O [Estrone]	102	107	107	109	102	105	107	115
c1ccc2c(CC3=NCCN3)cccc2c1 [Naphazoline hydrochloride]	97.8	111	106	109	98.8	102	106	102
CCOc1cc(N)c(Cl)cc1C(=O)NCC1CN(Cc2ccc(F)cc2)CCO1 (stereo not drawn) [Mosapride citrate]	105	106	104	104	104	109	103	109
Cn1c(CNc2ccc(C(=N)N)cc2)nc2cc(C(=O)N(CCC(=O)O)c3ccccn3)ccc21	104	96	102	108	102	102	102	106
COc1ccc2[nH]c([S+]([O-])Cc3ncc(C)c(OC)c3C)nc2c1 (stereo not drawn) [Omeprazole]	101	99.7	107	110	104	103	103	105
CN(N=O)C(=O)N[C@@H](C=O)[C@@H](O)[C@H](O)[C@H](O)CO [Streptozotocin]	103	103	99.8	109	99.9	109	104	102
COc1ccccc1OCC(O)CN1CCN(CC(=O)Nc2c(C)cccc2C)CC1 (stereo not drawn) [Ranolazine dihydrochloride]	88.7	89.7	86.8	108	98.5	97.1	98.8	110
CCNC(=O)CCC/C=C\C[C@@H]1[C@@H](/C=C/[C@@H](O)CCc2ccccc2)[C@H](O)C[C@@H]1O [Bimatoprost]	104	107	108	105	104	101	105	107
NC(=O)N1c2ccccc2CC(=O)c2ccccc21 [Oxcarbazepine]	104	105	116	102	108	127	116	109
COC(=O)C1=C(C)NC(C)=C(C(=O)OCC(C)C)C1c1ccccc1[N+](=O)[O-] (stereo not drawn) [Nisoldipine]	106	104	107	110	99.2	110	116	111
COc1ccc([C@@H]2Sc3ccccc3N(CCN(C)C)C(=O)[C@@H]2OC(C)=O)cc1 [Diltiazem HCl]	104	105	106	114	105	108	109	113
COc1cc2ncnc(Nc3ccc(F)c(Cl)c3)c2cc1OCCCN1CCOCC1 [Gefitinib]	106	114	122	100	101	112	99.4	100
CCOc1nc2cccc(C(=O)O)c2n1Cc1ccc(-c2ccccc2-c2noc(=O)[nH]2)cc1 [Azilsartan]	104	108	111	115	109	110	114	111
COc1cc2/c(=N/c3ccc(Br)cc3F)nc[nH]c2cc1OCC1CCN(C)CC1 [Vandetanib]	110	115	115	102	113	112	116	102
Clc1ccccc1CN1CCc2sccc2C1 [Ticlopidine HCl]	96.8	94.8	97	103	94.9	97.1	95.5	108
COc1ccccc1OCC(O)CN1CCN(CC(=O)Nc2c(C)cccc2C)CC1 (stereo not drawn) [Ranolazine]	85	102	98	112	105	102	107	118
Nc1nc(N)nc(-c2cc(Cl)ccc2Cl)n1 [Irsogladine]	101	104	107	109	98.2	104	108	107
C[C@@H](O)[C@H]1C(=O)N2C(C(=O)OCOC(=O)C(C)(C)C)=C(SC3CN(C4=NCCS4)C3)[C@H](C)[C@H]12 [Tebipenem pivoxil]	98.3	102	99.2	91.2	96.9	92.7	101	93.4

Source: the supplement of paper PMC8371130
